Compounds with a hit are over-represented: about 2.4% of the library has one in this group of screens.
D2 antag: HTS Assay for Allosteric Antagonists of the Human D2 Dopamine Receptor: Primary Screen for Antagonists; hit rate 2% among 340,000; AID 485344, 2010; HEK293 TREx D2 cells, calcium flux, dopamine EC80; inhibition, % at 10 µM; in the data active = inhibition above about 30%; inactive = below that, where a call was filed; note: 0% is about no effect
Target sequence (P14416 whole entry, looked up): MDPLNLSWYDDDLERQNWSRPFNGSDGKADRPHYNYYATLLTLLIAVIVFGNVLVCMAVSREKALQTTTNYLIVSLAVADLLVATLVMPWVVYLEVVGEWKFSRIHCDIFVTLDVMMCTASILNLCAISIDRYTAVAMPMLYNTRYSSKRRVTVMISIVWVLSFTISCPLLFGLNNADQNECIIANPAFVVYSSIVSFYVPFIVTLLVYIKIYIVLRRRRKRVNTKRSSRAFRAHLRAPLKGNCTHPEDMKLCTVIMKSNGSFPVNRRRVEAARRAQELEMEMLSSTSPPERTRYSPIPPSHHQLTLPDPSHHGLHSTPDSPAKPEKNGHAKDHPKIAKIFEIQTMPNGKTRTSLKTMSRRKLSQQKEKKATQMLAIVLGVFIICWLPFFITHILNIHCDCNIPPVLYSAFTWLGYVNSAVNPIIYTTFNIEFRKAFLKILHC
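Compounds are added to dye-loaded, induced HEK293 T-REx cells coupled to calcium release via D2; after a 3 min kinetic read an EC80 dopamine stimulus is given and fluorescence is recorded for 3 more min.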
D2 PAM-1: HTS Assay for Positive Allosteric Modulators of the Human D2 Dopamine Receptor: Primary Screen for Potentiators; D(2) dopamine receptor (Homo sapiens), P14416; HEK293 T-REx D2, calcium flux, EC20 dopamine potentiation; potentiation, % at 10 µM; hit rate 0.34% among 340,000;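 active = potentiation over 3 SD above the plate norm, cut at about 30% in these data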; note: 0% is about no effect
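Calcium flux readout, no-wash dye, 1 read/s. Inducible HEK293 Trex D2 line, overnight 30 C. Compound alone 180 s (agonist flags), then EC20 dopamine, another 180 s to score potentiation.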
D2 ag-1: Beta-Arrestin HTS for Positive Allosteric Modulators of the Human D2 Dopamine Receptor: Agonists; DiscoveRx PathHunter D2 beta-arrestin, luminescence, 90 min; 100% = 57 uM dopamine signal; activation, % (test concentration not listed); hit rate 0.084% among 360,000; AID 624465, 2012; in the data active = activation above about 40%; inconclusive = between about 15% and that limit
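Agonist mode: compounds alone added to overnight-plated D2 PathHunter cells for 90 min at 37 C, with 57 uM final dopamine (EC100) defining full response. Beta-arrestin recruitment detected by chemiluminescent reagent, read after 1 h at ambient temperature.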
D2 ag-2: HTS Assay for Allosteric Agonists of the Human D2 Dopamine Receptor: Primary Screen for Agonists | activation, % at 2 µM | D(2) dopamine receptor (Homo sapiens), P14416 | hit rate 0.53% among 340,000 | HEK293 T-REx D2 cells, calcium flux agonist mode;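 active = activation over 3 SD above normal in the single-dose calcium agonist read, cut at about 30% in these data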; note: 0% is about no effect
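Tetracycline-induced HEK293 T-REx cells with force-coupled D2 receptor, plated overnight at 30 C, loaded with no-wash calcium dye. After a 10 s baseline, compound was pin-added and calcium flux read kinetically for 180 s; calcium rises flagged agonists.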
D2 PAM-2: Beta-Arrestin HTS for Positive Allosteric Modulators of the Human D2 Dopamine Receptor: Potentiators | D(2) dopamine receptor (Homo sapiens), P14416 | DiscoveRx D2 beta-arrestin cells, luminescence, 90 min; 100% = 57 uM dopamine signal | potentiation, % (test concentration not listed) | hit rate 0.23% among 360,000; in the data active = potentiation above about 50%; inconclusive = mostly about 30% to 49%
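PathHunter beta-arrestin assay in DiscoveRx D2 cells. Compounds were added with an EC20 of dopamine (50 nM final) for 90 min at 37 deg C. Luminescence was read 1 h after detection reagent, with 57 uM dopamine as the EC100 control.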
Active calls of the source: *; ? = inconclusive; . = not tested or not shown.

SMILES	D2 antag	D2 PAM-1	D2 ag-1	D2 ag-2	D2 PAM-2
COc1ccc(CCCc2nnc(SCC(=O)Nc3ccc(C)cc3)o2)cc1	.	-2.8	.	-1.7	.
CCOc1cc(C(=O)NCC(c2ccc(N(C)C)cc2)N2CCOCC2)cc(OCC)c1OCC (stereo unspecified)	.	.	.	-1.9	.
CCOc1cc(C(=O)Nc2ccc3nc(Nc4cccc(Cl)c4)cc(C)c3c2)cc(OCC)c1OCC	.	-0.5	.	1.0	.
CC(=O)c1ccc(NC(=O)c2cc(-c3ccc(Cl)c(Cl)c3)on2)cc1	.	-7.9	.	.	.
CCOC(=O)N1CCN(C2OC(=O)c3ccccc32)CC1 (stereo unspecified)	-2.9	14.2	-0.4	1.4	-13.1
C=CCc1ccc(OCCCCN2CC(C)CC(C)C2)c(OC)c1 (stereo unspecified)	38.5*	-16.1	-4.8	-0.3	-5.6
O=C(CSc1nc2ccc(N3CCOCC3)cc2c(=O)n1CCc1ccccc1)NCC1CCCO1 (stereo unspecified)	40.6*	.	14.2	1.1	6.4
CCn1nnnc1-c1ccc(OC)c(S(=O)(=O)NCc2ccccc2)c1	33.1*	1.5	-2.8	0.2	4.1
CN(C)Cc1c(O)ccc2cc(-c3nc4ccccc4n3C)c(=O)oc12	13.9	3.7	2.9	20.2	-2.3
Cc1cccc(NC(=O)c2nc[nH]c2C(=O)N2CCc3ccccc3C2)c1	85.9*	-27.5	-1.3	-0.1	-25.1
COc1cc(NC(C)=O)c2ncccc2c1NC(C)=O	36.7*	13.3	-5.9	0.9	-4.0
COc1ccc(OC)c(NC(=O)C2(C)CCN2Cc2ccccc2OC(F)F)c1 (stereo unspecified)	.	.	108.2*	.	17.6
CC(C)NS(=O)(=O)c1ccc(OCC(=O)N2CCCC2)cc1	.	-8.0	0.3	.	-16.6
CN1CCC(NC(=O)c2cccc(Oc3ccccc3)c2)CC1	69.8*	-8.0	-3.6	-0.8	-37.9
COc1ccc(NS(=O)(=O)c2ccc(C)c(NC(=O)NC3CCCCC3)c2)cc1	33.5*	-21.1	4.0	-0.9	-16.4
Cc1ccccc1NC(=O)CCn1nc(-c2ccccc2)c2ccccc2c1=O	.	-1.5	.	0.9	.
COc1ccc(NC(=O)N(C2CCCCC2)C2CCN(C(C)C)CC2)c(OC)c1	49.9*	.	1.0	0.8	11.1
COc1ccc(-c2nc(-c3ccncc3)no2)c(OC)c1	57.8*	14.0	1.1	-0.2	-14.1
CC1CCN(S(=O)(=O)c2ccc3c(ccn3CC(=O)NCc3ccccc3F)c2)CC1	.	-3.2	.	0.3	.
CCN(C(=O)CSc1ncc(S(=O)(=O)c2ccc(C)c(Cl)c2)c(=O)[nH]1)c1cccc(C)c1	.	3.1	.	1.3	.
Cc1cccc(NC(=O)C(=O)NCCc2sc(-c3ccccc3)nc2C)c1C	.	3.3	.	1.1	.
Cc1ccc(S(=O)(=O)Cc2ccc(C(=O)NCCCN3CCCC3=O)o2)cc1	34.0*	-3.1	-3.3	0.9	1.1
CCOC(=O)COc1cccc2c(=O)n(CC(=O)N3CCCCC3)ccc12	21.5	4.5	1.7	0.3	-4.3
COc1cccc2c1cc1c(=O)n(CC(=O)N3CCCCC3)nc(C)n12	.	0.7	.	5.0	.
CCOc1ccc(NC(=O)CN2C(=O)C3(SCC(=O)N3c3ccc(F)cc3)c3ccccc32)cc1 (stereo unspecified)	.	-2.7	.	0.4	.
SMILES	D2 antag	D2 PAM-1	D2 ag-1	D2 ag-2	D2 PAM-2
COc1ccc(-n2nc(C(N)=O)c(O)cc2=O)cc1	32.1*	-5.2	2.6	0.9	-3.2
CCOC(=O)CCNC(=O)N1CCC(CCOc2ccccc2)(C(=O)OCC)CC1	.	.	0.8	.	-1.1
O=C(NCCNC(=O)c1ccc(-c2ccc(Cl)c(Cl)c2)o1)c1cnccn1	-18.0	102.0*	7.9	-0.7	5.7
COc1cccc(OC)c1OCCNCC1COc2ccccc2O1 (stereo unspecified)	.	.	0.9	.	-23.5
O=c1[nH]c(C2CCN(S(=O)(=O)c3ccccc3)CC2)nc2c1nnn2Cc1cccc(Cl)c1	31.7*	5.2	1.5	0.2	-0.7
COc1cccc(CNC(=O)CSc2ncc(S(=O)(=O)c3ccc(C)c(Cl)c3)c(=O)[nH]2)c1	.	7.1	.	.	.
COc1ccc(F)cc1CN1CCN(c2cc(C)nc3c4c(C)cc(C)nc4nn23)CC1	-11.9	-10.3	.	-0.1	.
CC(=O)c1ccc2c(c1)C1C=CCC1C(c1ccncc1)N2 (stereo unspecified)	7.4	1.6	6.0	6.9	86.4*
Cc1cccc(-n2ncc(C(=O)NCc3ccco3)c2C2CCN(C(=O)OC(C)(C)C)CC2)c1	.	3.8	.	-1.7	.
Cc1noc(Cn2c(=O)c3cc4c(cc3n(CC(=O)Nc3ccccc3F)c2=O)OCO4)n1	.	-2.0	.	0.4	.
Cc1nc2c(-c3ccccc3)cnn2c(N2CCOCC2)c1C	30.8*	-8.5	-2.9	-0.1	-1.7
O=C(CN1C(=O)CSc2ccc(S(=O)(=O)N3CCOCC3)cc21)NCCCN1CCc2ccccc2C1	47.1*	-19.8	0.4	1.2	-21.4
c1ccc(-c2csc3nnc(SCc4ccc5c(c4)OCCO5)n23)cc1	10.0	42.8*	-2.9	1.4	-7.2
O=C(COC(=O)c1ccc([N+](=O)[O-])o1)NC1CCCC1	.	.	7.6	.	13.7
Cc1ccc(NC(=O)N(C2=NCC(C)S2)c2ccccc2)cc1 (stereo unspecified)	.	.	1.8	.	-8.4
O=S(=O)(c1ccc(SCCO)nc1)N1CCCC1	2.9	48.9*	-0.1	1.1	10.6
O=C(c1ccccc1)c1c2c(cc3sc4ccccc4[n+]13)-c1cccc3cccc-2c13	44.5*	-20.5	4.7	60.3*	7.7
O=C1COc2ccc(-c3cc(-c4ccc(F)cc4)c4c(n3)-c3ccccc3OC4)cc2N1	.	-3.1	.	-0.1	.
Cc1oc2c(C)c(O)ccc2c(=O)c1-c1ccc2ccccc2n1	43.9*	-4.3	-2.7	-0.3	-14.8
COc1cccc(C2CC(c3ccc(Cl)cc3)n3nc(N)nc3N2)c1 (stereo unspecified)	56.6*	4.2	-3.1	0.0	-2.8
CC1CCN(CCOCCOc2ccc(Br)cc2Cl)CC1	.	.	-3.4	.	-38.1

Assay outcomes (PubChem BioAssay)
